# Results published in PubChem BioAssay (Tox21).
# Results filed as inconclusive are left out. Calls of active or inactive are those of the source. Unless noted, the call rests on the fitted dose curve; in most records, active means well fitted cell-killing curve with a large enough effect in the repeat runs; inconclusive means weak or mixed curves, or effect the other way; inactive means flat fitted curve, though single readings scatter.
# Biological target: Estrogen receptor beta (Homo sapiens) (UniProt Q92731)
# Experiment: qHTS assay to identify small molecule antagonists of the estrogen receptor beta (ER-beta) signaling pathway (AID 1259378; active means well fitted inhibition curve with a large enough effect in the signal ratio in the repeat runs, not every such curve was filed as active; the % refers to the signal ratio)
# Conditions: ER-beta-UAS-bla HEK293T, beta-lactamase FRET ratio, 16 h; series mostly up to 92.4 µM; activity, negative = inhibition: at the top concentration
# Outline: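 ER-beta-UAS-bla HEK293T cells in 2% charcoal-stripped FBS medium treated with compound plus 1nM final 17-beta-estradiol for 16 hr at 37C. Beta-lactamase reporter read by FRET substrate fluorescence after 2 hours at room temperature.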
# On the % scale 0 is the no-effect control and ±100 the full control effect.
# Estrogen receptor beta (Homo sapiens), sequence (Q92731 whole entry, looked up): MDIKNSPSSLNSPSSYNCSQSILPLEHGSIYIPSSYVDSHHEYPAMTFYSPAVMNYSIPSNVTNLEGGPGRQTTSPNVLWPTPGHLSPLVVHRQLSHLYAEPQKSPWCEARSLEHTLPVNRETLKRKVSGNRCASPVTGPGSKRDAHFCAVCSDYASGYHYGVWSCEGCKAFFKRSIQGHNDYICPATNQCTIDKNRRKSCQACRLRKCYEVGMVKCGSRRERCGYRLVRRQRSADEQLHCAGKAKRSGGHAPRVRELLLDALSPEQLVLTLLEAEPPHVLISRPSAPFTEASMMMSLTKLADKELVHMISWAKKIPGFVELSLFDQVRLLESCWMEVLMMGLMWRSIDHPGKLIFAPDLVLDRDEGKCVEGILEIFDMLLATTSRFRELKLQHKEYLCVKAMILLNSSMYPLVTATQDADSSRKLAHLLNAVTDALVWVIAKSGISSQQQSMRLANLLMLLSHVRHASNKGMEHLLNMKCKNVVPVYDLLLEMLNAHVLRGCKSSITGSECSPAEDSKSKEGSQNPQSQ
SMILES,"activity, negative = inhibition",outcome
c1ccc(OP(Oc2ccccc2)Oc2ccccc2)cc1,5.93% (inactive),
CC(C)OC(=O)Nc1cccc(Cl)c1,-4.74% (inactive),
CCCCOC(=O)c1ccccc1C(=O)OCCCC,,inactive
Cc1cc(Cl)ccc1O,,inactive
CC(C)(C)OOC(=O)c1ccccc1,,inactive
Nc1c(Cl)c(Cl)nc(C(=O)O)c1Cl,,inactive
OC(O)C(Cl)(Cl)Cl,,inactive
Nc1ccccc1C(=O)O,12.8% [at 42.5 µM] (inactive),
CCOP(=S)(OCC)SCCSCC,,inactive

# Test system: not listed separately
# Experiment: qHTS assay to identify small molecule agonists of the androgen receptor (AR) signaling pathway in the presence of an antagonist - cell viability counter screen (AID 1259379);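 further: MDA-kb2 human breast cancer cells carrying an MMTV luciferase reporter; nearly all actives have a fitted effect of over 25% in size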
# Conditions: MDA-kb2 viability, CellTiter-Fluor, 16 h; series mostly up to 92.4 µM; activity change, negative = cytotoxicity: at the top concentration
# Outline: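 Seed MDA-kb2 at 3,000 cells/well; incubate 5 hr, 37C, 0% CO2. Add nilutamide to 3.0uM final, then pin compounds at 15 concentrations. Incubate 16 hr. Add CellTiter-Fluor at 15 hr, read fluorescence after 1 hr.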
SMILES,outcome,"activity change, negative = cytotoxicity"
c1ccc(OP(Oc2ccccc2)Oc2ccccc2)cc1,inactive,
COC(=O)c1ccccc1N,inactive,
CCOP(=S)(OCC)Oc1cnc2ccccc2n1,inactive,
CCCN(CCC)N=O,inactive,
CN(N=O)c1ccccc1,inactive,
CC(C)OC(=O)Nc1cccc(Cl)c1,inactive,
CCCCOC(=O)c1ccccc1C(=O)OCCCC,inactive,
CCCCN(CCCC)SN(C)C(=O)Oc1cccc2c1OC(C)(C)C2,inactive,
CC(NC(C)(C)C)C(=O)c1cccc(Cl)c1 (stereo unspecified),inactive,
CC(C)(C)C(O)(CCc1ccc(Cl)cc1)Cn1cncn1 (stereo unspecified),,1.01% (inactive)
CC(C)C#N,inactive,
Cc1cc(Cl)ccc1O,inactive,
O=S(=O)(c1ccc(O)cc1)c1ccc(O)cc1,inactive,
Cc1ccc([N+](=O)[O-])cc1C,inactive,
C1CN2CCN1CC2,inactive,
CC(C)(Cl)Cl,inactive,
CC(C)(C)OOC(=O)c1ccccc1,inactive,
CCc1cccc(C)c1N(C(=O)CCl)C(C)COC (stereo unspecified),inactive,
c1ccc2c(c1)Oc1ccccc1O2,inactive,

SMILES,outcome,"activity change, negative = cytotoxicity"
O=[N+]([O-])c1ccc(Oc2ccc(Cl)cc2Cl)cc1,inactive,
CCC[N+](=O)[O-],,2.52% (inactive)
Nc1c(Cl)c(Cl)nc(C(=O)O)c1Cl,inactive,
CC(=O)C=C(C)C,inactive,
C#CC(C)(C)NC(=O)c1cc(Cl)cc(Cl)c1,inactive,
CN(C)CCO,inactive,
OC(O)C(Cl)(Cl)Cl,inactive,
CC1C=[C-]C=C1.[C-]#[O+].[C-]#[O+].[C-]#[O+].[Mn],inactive,
CCN(CC)c1ccccc1,inactive,
CCC(C)(CC)c1cc(NC(=O)c2c(OC)cccc2OC)on1,inactive,
CCC12COCN1COC2,inactive,
CC(C)NC(=O)N1CC(=O)N(c2cc(Cl)cc(Cl)c2)C1=O,inactive,
C1CC2OC2CC1C1CO1 (stereo unspecified),inactive,
CC(C#N)CCC#N (stereo unspecified),inactive,
Nc1ccccc1C(=O)O,inactive,
CCOP(=S)(OCC)SCCSCC,inactive,
[O-][Cl+2]([O-])O,inactive,
Clc1cccc(Cl)c1Cl,inactive,
